The source of these data is ChEMBL document CHEMBL2218924, “A broad activity screen in support of a chemogenomic map for kinase signalling research and drug discovery” (Biochem J, 2013).

The target of test [1] is T1, Ephrin type-B receptor 1 (Homo sapiens) (UniProt P54762).
T1 sequence (whole entry): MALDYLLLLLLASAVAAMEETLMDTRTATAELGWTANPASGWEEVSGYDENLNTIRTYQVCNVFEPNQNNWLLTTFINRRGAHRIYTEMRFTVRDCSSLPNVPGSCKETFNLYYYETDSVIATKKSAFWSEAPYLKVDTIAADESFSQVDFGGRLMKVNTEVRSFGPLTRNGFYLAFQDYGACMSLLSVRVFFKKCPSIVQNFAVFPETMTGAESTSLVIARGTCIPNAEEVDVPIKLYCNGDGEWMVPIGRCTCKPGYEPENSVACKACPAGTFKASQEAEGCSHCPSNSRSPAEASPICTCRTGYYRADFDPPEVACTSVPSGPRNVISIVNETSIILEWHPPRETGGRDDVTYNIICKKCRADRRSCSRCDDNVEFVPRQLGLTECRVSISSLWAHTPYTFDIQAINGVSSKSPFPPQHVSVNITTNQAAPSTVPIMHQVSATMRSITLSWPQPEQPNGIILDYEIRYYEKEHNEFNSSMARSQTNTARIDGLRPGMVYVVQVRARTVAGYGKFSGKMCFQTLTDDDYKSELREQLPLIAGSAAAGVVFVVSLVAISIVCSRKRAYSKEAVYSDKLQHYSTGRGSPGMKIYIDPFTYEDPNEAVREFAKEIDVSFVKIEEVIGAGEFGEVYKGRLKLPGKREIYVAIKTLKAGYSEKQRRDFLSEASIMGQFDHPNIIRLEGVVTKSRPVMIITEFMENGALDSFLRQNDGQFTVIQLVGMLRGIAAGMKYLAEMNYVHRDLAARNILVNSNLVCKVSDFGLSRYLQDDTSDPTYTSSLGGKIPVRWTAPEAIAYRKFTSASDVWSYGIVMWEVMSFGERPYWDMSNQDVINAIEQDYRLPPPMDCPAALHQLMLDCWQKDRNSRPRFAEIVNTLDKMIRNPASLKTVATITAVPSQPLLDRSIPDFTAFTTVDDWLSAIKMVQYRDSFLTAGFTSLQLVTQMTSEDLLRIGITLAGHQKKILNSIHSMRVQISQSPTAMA
Particulars: at 10 µM; call rule not given here.

Test [2] deals with T2, Ephrin type-B receptor 2 (Homo sapiens) (UniProt P29323).
T2 sequence (whole entry): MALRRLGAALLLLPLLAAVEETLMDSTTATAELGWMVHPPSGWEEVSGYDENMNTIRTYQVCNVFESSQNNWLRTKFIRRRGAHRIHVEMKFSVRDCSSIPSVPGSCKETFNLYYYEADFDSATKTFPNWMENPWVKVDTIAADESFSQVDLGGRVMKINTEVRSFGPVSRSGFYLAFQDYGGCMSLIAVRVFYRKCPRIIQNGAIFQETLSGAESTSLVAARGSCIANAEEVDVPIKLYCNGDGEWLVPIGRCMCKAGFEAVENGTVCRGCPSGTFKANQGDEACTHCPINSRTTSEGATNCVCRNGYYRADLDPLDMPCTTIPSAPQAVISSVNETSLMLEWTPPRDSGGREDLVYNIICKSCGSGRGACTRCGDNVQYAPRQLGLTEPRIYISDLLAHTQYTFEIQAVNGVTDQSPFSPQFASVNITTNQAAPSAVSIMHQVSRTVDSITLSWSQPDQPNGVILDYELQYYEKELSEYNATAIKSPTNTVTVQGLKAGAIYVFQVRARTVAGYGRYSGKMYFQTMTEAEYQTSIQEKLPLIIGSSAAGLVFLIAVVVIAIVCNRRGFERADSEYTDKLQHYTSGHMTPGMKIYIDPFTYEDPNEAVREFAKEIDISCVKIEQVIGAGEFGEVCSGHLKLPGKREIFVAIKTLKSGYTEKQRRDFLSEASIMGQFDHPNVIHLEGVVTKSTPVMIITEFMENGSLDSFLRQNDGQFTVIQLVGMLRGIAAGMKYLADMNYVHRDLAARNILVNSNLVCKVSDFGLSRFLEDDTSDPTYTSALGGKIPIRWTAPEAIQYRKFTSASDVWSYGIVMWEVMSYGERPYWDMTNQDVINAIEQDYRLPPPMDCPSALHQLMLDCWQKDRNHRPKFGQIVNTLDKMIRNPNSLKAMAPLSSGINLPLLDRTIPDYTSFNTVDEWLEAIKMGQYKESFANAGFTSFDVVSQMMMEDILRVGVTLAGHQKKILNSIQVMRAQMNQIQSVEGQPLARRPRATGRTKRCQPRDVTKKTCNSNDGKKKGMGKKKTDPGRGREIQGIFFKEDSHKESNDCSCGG
Particulars: at 1 µM.

In test [3] the target is T2, Ephrin type-B receptor 2 (Homo sapiens). The following applies: at 10 µM.
Test [4] has as its target T3, Ephrin type-B receptor 3 (Homo sapiens) (UniProt P54753).
T3 sequence (whole entry): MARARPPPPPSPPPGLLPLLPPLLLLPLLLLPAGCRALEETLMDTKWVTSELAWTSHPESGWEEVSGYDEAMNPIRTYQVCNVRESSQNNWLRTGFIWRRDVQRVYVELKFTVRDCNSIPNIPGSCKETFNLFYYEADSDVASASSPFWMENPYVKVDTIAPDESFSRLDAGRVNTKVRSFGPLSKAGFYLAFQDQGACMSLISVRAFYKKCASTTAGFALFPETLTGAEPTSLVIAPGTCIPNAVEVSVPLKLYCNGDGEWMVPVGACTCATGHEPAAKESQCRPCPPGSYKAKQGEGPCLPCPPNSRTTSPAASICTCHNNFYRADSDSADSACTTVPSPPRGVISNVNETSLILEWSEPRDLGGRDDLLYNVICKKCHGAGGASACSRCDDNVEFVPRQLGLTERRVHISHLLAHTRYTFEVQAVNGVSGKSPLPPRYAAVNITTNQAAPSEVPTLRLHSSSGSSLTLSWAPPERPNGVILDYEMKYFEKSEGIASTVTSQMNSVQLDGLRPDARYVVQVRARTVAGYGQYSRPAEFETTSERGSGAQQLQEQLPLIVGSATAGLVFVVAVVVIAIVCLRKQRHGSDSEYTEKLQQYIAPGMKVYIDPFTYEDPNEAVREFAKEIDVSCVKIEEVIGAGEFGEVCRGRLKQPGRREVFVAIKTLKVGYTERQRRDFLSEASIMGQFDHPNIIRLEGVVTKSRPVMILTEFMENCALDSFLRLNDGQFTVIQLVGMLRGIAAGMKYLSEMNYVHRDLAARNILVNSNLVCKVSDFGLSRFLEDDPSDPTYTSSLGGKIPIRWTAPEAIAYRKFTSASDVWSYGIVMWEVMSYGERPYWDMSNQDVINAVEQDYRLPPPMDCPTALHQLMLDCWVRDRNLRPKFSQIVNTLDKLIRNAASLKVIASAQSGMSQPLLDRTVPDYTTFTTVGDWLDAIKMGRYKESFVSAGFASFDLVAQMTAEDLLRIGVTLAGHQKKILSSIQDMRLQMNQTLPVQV
The following applies: at 1 µM.

The target in test [5] is T3, Ephrin type-B receptor 3 (Homo sapiens). The following applies: at 10 µM.
Test [6] deals with T4, Ephrin type-B receptor 4 (Homo sapiens) (UniProt P54760).
T4 sequence (whole entry): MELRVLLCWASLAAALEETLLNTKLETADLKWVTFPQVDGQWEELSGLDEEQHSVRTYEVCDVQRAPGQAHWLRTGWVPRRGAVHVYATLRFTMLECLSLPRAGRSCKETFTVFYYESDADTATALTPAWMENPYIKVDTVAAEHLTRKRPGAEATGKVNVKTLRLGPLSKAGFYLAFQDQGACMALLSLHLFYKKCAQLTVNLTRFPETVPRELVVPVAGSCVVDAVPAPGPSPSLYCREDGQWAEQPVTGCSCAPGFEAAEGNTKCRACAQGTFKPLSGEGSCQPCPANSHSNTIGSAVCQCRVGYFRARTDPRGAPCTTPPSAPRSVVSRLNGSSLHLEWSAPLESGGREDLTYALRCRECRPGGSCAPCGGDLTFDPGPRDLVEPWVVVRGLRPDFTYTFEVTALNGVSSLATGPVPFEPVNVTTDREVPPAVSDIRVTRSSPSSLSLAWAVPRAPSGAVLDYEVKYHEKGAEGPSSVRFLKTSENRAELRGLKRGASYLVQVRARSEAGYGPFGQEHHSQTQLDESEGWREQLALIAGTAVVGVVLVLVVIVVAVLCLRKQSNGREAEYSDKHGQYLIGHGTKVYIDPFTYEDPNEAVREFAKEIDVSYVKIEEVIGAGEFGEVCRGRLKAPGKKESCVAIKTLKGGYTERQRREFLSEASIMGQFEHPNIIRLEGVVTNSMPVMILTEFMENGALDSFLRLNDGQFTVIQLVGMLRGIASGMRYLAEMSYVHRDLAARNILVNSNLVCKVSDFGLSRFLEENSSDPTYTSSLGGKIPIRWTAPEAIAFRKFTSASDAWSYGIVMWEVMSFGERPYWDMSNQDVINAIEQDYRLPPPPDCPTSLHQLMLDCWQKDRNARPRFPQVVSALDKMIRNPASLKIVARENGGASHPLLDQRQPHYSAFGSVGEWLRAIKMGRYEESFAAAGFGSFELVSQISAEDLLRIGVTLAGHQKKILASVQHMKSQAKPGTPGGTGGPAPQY
Particulars: at 1 µM.

Test [7] addresses T4, Ephrin type-B receptor 4 (Homo sapiens). The following applies: at 10 µM.
The target of test [8] is Receptor tyrosine-protein kinase erbB-4 (Homo sapiens) (UniProt Q15303). Particulars: at 1 µM.
Receptor tyrosine-protein kinase erbB-4 (Homo sapiens), sequence (Q15303 whole entry): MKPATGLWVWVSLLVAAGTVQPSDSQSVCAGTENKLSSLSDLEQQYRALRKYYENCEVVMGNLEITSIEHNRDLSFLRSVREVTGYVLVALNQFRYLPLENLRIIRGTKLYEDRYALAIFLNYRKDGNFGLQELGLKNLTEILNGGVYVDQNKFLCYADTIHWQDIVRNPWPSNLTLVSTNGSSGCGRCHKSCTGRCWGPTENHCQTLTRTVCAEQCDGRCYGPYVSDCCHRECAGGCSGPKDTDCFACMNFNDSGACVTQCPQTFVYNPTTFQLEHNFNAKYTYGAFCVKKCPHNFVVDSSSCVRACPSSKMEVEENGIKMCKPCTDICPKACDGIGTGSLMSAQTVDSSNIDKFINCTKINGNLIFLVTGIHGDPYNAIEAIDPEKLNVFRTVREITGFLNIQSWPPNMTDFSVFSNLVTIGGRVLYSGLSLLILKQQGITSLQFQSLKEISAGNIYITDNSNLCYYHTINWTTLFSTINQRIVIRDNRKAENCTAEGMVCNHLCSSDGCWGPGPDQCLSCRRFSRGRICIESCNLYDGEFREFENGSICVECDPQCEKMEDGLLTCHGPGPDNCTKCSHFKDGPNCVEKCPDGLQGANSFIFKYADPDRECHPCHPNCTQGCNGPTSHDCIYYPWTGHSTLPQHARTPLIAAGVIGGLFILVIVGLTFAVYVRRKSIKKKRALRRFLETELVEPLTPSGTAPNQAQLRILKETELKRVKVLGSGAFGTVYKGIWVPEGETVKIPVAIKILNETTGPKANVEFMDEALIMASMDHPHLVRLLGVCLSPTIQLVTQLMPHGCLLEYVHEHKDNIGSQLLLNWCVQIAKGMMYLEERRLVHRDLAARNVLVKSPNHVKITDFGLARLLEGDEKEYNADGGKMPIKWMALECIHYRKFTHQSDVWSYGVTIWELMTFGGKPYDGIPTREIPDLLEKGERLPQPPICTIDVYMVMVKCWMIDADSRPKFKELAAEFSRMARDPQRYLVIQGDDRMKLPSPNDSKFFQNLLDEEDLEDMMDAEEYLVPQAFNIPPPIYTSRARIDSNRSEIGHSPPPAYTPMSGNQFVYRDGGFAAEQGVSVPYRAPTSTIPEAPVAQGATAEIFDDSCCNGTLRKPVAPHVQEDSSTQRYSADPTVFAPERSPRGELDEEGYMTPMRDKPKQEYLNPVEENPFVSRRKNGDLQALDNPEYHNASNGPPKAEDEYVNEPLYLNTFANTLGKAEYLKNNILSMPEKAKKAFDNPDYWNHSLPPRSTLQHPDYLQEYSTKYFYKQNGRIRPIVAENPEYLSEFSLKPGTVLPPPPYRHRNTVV
For test [9] the target is unchanged. Particulars: at 10 µM.
For test [10], the target named is Focal adhesion kinase 1 (Homo sapiens) (UniProt Q05397). Particulars: at 1 µM.
Focal adhesion kinase 1 (Homo sapiens), sequence (Q05397 2-1052 limits assumed): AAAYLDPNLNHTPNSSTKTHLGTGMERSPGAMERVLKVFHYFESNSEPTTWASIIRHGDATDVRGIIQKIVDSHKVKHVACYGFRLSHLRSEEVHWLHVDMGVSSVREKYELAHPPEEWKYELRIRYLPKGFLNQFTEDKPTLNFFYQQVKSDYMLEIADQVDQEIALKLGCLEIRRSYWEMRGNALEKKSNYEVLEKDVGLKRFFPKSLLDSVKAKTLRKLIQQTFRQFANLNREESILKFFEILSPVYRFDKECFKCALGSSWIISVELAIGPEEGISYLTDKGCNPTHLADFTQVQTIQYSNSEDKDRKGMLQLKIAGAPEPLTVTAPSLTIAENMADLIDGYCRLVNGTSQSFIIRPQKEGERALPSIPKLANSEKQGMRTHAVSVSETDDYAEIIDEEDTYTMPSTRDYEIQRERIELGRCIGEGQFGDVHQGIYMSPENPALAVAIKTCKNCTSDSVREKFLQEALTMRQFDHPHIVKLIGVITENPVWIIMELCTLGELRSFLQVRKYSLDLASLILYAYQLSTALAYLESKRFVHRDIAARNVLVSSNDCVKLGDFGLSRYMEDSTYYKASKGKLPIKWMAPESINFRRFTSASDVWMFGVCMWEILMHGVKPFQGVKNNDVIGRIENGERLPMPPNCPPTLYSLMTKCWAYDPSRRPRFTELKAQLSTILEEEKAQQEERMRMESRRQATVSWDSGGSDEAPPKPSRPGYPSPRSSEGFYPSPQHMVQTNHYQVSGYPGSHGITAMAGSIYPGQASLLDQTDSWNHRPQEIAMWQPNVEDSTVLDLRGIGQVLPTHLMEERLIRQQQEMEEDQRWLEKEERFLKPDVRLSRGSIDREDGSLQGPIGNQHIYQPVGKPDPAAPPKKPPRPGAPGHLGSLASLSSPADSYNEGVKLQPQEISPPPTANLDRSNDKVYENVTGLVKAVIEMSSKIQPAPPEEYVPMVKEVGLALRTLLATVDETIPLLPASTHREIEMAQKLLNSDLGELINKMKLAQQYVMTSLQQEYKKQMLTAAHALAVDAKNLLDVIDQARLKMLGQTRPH

SMILES strings stand for the structures.

On to `Nc1cccc(-c2cc3c(Oc4cccc(O)c4)ncnc3[nH]2)c1`, for which the residual activity in test [1] was -1%; in test [2], 4%; in test [3] it was -1%; in [4], 105% (inactive); in test [5], 90%; in [6], 2%. Also, the residual activity in [7] is -3%; in test [8], 71%; in test [9], 19%; in test [10], 87%.
